Drawing on PubChem BioAssay (NCI), this text covers growth for nine molecules.

The structures appear in SMILES notation. The panel holds about 83,000 compounds, 20% with a hit somewhere; the sample as a whole holds those more often.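 The test compound was applied at a single concentration to cells in 96-well plates for 48 hours, and percent growth was recorded.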 A number with no mark means an inactive call. Calls of active or inactive are those of the source. How the source made its calls: active means growth percent below 10; inactive means the rest.

Among the test systems are EKVX NSCLC; SN12C renal; UO-31 renal; TK-10 renal; ACHN renal; CAKI-1 renal; A498 renal; CCRF-CEM leukemia; MOLT-4 leukemia; SR leukemia; RPMI-8226 leukemia; OVCAR-8 ovarian; OVCAR-5 ovarian; OVCAR-4 ovarian; SK-OV-3 ovarian; IGROV1 ovarian; OVCAR-3 ovarian; HS 578T breast; NCI/ADR-RES ovarian.
Holding throughout (test): NCI-60 one-dose screen, 48 h (100 = growth as untreated, 0 = no growth, -100 = all killed)
Settings in all cases: 10 µM

`OC[C@H]1OC([S-])[C@H](O)[C@@H](O)[C@@H]1O.[Au+]` (stereo partly specified): the growth was 106% with EKVX NSCLC; 98.5% with SN12C renal; 99.4% with UO-31 renal; 124% with TK-10 renal; 105% in the assay with ACHN renal; 108% in the assay with CAKI-1 renal. The growth in the assay on A498 renal was 174%; in the assay with CCRF-CEM leukemia it was 61.5%; in the assay with MOLT-4 leukemia, 75.9%; in the assay on SR leukemia, 41.7%; with RPMI-8226 leukemia it was 80.6%; in the assay on OVCAR-8 ovarian, 104%. For the same molecule, the growth in the assay on OVCAR-5 ovarian was 129%; in the assay on OVCAR-4 ovarian it was 96.9%; in the assay on SK-OV-3 ovarian, 120%; in the assay on IGROV1 ovarian, 119%; in the assay with OVCAR-3 ovarian, 128%; with HS 578T breast it was 73.3%. The growth with NCI/ADR-RES ovarian is 101%.

As for `CSc1ccc(-c2cc(-c3ccc(NC(=O)CCCN4CCCC4)cc3)nc(-c3ccc(NC(=O)CCCN4CCCC4)cc3)c2)cc1`, the growth was 77.8% with SN12C renal; 84.9% in the assay on UO-31 renal; 73.8% with TK-10 renal; 86.1% in the assay on ACHN renal; 83.6% in the assay with CAKI-1 renal; 74.2% in the assay on A498 renal. Also, the growth in the assay with MOLT-4 leukemia is 4.93% (active); in the assay with SR leukemia, 32.2%; with RPMI-8226 leukemia it was 73.2%; in the assay on OVCAR-8 ovarian, 76.4%; in the assay with OVCAR-5 ovarian, 72.3%; in the assay with SK-OV-3 ovarian, 75.2%. Also, the growth was 63.4% in the assay with OVCAR-3 ovarian, 55% in the assay on HS 578T breast and 95.5% in the assay on NCI/ADR-RES ovarian.

In the case of `Nc1cc(-c2ccncc2)c[nH]c1=O`, the growth with EKVX NSCLC was 84.1%; in the assay with SN12C renal, 104%; in the assay with UO-31 renal it was 82.5%; with TK-10 renal, 99.9%; in the assay with ACHN renal it was 102%; with CAKI-1 renal it was 99.5%. For the same molecule, the growth was 73.3% in the assay with A498 renal; 113% in the assay on CCRF-CEM leukemia; 77.4% in the assay with MOLT-4 leukemia; 74.3% in the assay on SR leukemia; 109% in the assay on RPMI-8226 leukemia; 100% with OVCAR-8 ovarian. The growth in the assay with OVCAR-5 ovarian is 98.8%; in the assay on OVCAR-4 ovarian, 106%; in the assay on SK-OV-3 ovarian it was 120%; in the assay with IGROV1 ovarian, 108%; in the assay with OVCAR-3 ovarian, 107%; in the assay on HS 578T breast it was 110%. Besides, the growth in the assay with NCI/ADR-RES ovarian is 104%.

As for `CC(C)(C)c1ccc(S(=O)(=O)N[C@H]2CC[C@H]3[C@@H]4CCc5cc(O)c([N+](=O)[O-])cc5[C@H]4CC[C@]23C)cc1`, the growth in the assay on SN12C renal is 71.8%; with UO-31 renal, 35.2%; with TK-10 renal, 90.6%; with ACHN renal, 30%; in the assay on CAKI-1 renal, 46.3%; with A498 renal, 75.8%. The growth in the assay with MOLT-4 leukemia is 78.5%; with SR leukemia, 63.5%; in the assay with RPMI-8226 leukemia, 67.3%; in the assay on OVCAR-8 ovarian, 59.6%; with OVCAR-5 ovarian, 95.9%; in the assay on OVCAR-4 ovarian, 10.3%. Moreover, the growth in the assay with SK-OV-3 ovarian is 47.7%; in the assay on IGROV1 ovarian, 78.1%; with OVCAR-3 ovarian it was 53.7%; with HS 578T breast it was 61.6%; in the assay on NCI/ADR-RES ovarian, 69.1%.

With `O=C1/C=C/[C@@H](O)[C@@H]2C[C@@H](O)C[C@H]2/C=C/CCC[C@H](CCc2ccc(C(F)(F)F)cc2)O1`, the growth with EKVX NSCLC was 3.27% (active); in the assay with SN12C renal, 1.34% (active); with UO-31 renal, 1.2% (active); with TK-10 renal, -40% (active); in the assay on ACHN renal it was 8.15% (active); with CAKI-1 renal it was 8.3% (active). The growth in the assay on A498 renal was -29.7% (active); in the assay with CCRF-CEM leukemia, -11% (active); in the assay on MOLT-4 leukemia, -21.5% (active); in the assay on RPMI-8226 leukemia, -8.16% (active); in the assay with OVCAR-8 ovarian it was 2.31% (active); in the assay on OVCAR-5 ovarian, 13.6%. The growth is 9.39% (active) in the assay with OVCAR-4 ovarian; 12.5% in the assay on SK-OV-3 ovarian; 5.99% (active) in the assay with IGROV1 ovarian; -10.4% (active) with OVCAR-3 ovarian; 27.8% with HS 578T breast; 3.21% (active) with NCI/ADR-RES ovarian.

`C[C@]12CC[C@@H]3c4ccc(O)cc4CC[C@H]3[C@@H]1CC[C@@H]2NS(=O)(=O)c1ccc(C(F)(F)F)cc1`: the growth is 42% with SN12C renal; 13.6% in the assay with UO-31 renal; 26.9% in the assay on ACHN renal; 38.6% with CAKI-1 renal; 61.3% in the assay with A498 renal; 11.7% in the assay with MOLT-4 leukemia. Also, the growth with SR leukemia is 18.9%; with RPMI-8226 leukemia it was 34.8%; in the assay with OVCAR-8 ovarian, 57%; in the assay on OVCAR-5 ovarian, 90.5%; in the assay with OVCAR-4 ovarian, 49.1%; in the assay with SK-OV-3 ovarian, 86.6%. Further, the growth in the assay on IGROV1 ovarian is 30.5%; in the assay with OVCAR-3 ovarian, 35.4%; in the assay on HS 578T breast, 72.7%; in the assay with NCI/ADR-RES ovarian, 53%.

Turning to `O=c1[nH]c(=O)n(C2C[C@H](O)[C@@H](CO)O2)cc1C(F)(F)F` (stereo partly specified), the growth was 109% in the assay on EKVX NSCLC; 110% with SN12C renal; 89.7% with UO-31 renal; 104% with TK-10 renal; 106% in the assay on ACHN renal; 96.3% with CAKI-1 renal. In addition, the growth is 118% in the assay on A498 renal; 95% in the assay on CCRF-CEM leukemia; 70.2% in the assay with MOLT-4 leukemia; 91.9% in the assay with SR leukemia; 97.5% in the assay with RPMI-8226 leukemia; 103% in the assay on OVCAR-8 ovarian. In addition, the growth was 103% with OVCAR-5 ovarian; 114% in the assay with OVCAR-4 ovarian; 109% with SK-OV-3 ovarian; 120% with IGROV1 ovarian; 117% in the assay on OVCAR-3 ovarian; 124% with HS 578T breast. The growth in the assay on NCI/ADR-RES ovarian was 102%.

Consider `O=C1/C(=C/c2cccc(F)c2)Cc2ccccc21`, for which the growth with SN12C renal was 98.6%; in the assay on UO-31 renal, 92.8%; with TK-10 renal it was 94.2%; in the assay on ACHN renal it was 102%; in the assay on CAKI-1 renal it was 82.9%; in the assay with MOLT-4 leukemia it was 112%. The growth in the assay on RPMI-8226 leukemia is 93.3%; with OVCAR-8 ovarian, 97.4%; in the assay with OVCAR-5 ovarian it was 120%; with OVCAR-4 ovarian, 97.5%; in the assay on SK-OV-3 ovarian, 108%; with IGROV1 ovarian, 99.6%. Further, the figures for the growth in the assay on OVCAR-3 ovarian and with NCI/ADR-RES ovarian were 113% and 102%, respectively.

As for `Clc1ccc2c(c1)C(N1CCNCC1)=Nc1ccccc1O2`, the growth in the assay on EKVX NSCLC was 64.6%; in the assay with SN12C renal, 57.8%; in the assay with UO-31 renal, 28.3%; with TK-10 renal, 64.9%; with ACHN renal, 46%; in the assay with CAKI-1 renal it was 36.5%. The growth in the assay with A498 renal is 25.2%; in the assay with CCRF-CEM leukemia, 58.5%; in the assay on MOLT-4 leukemia, 20%; with SR leukemia, 3.72% (active); with RPMI-8226 leukemia, 50%; with OVCAR-8 ovarian it was 73.2%. In addition, the growth in the assay on OVCAR-5 ovarian was 69%; with OVCAR-4 ovarian it was 41.1%; in the assay with SK-OV-3 ovarian, 67%; with IGROV1 ovarian, 48.1%; with OVCAR-3 ovarian, 46.6%; in the assay on HS 578T breast, 60.7%. In addition, in the assay with NCI/ADR-RES ovarian, the growth was 62.8%.
